This excerpt belongs to a sample that is enriched for hits.
ST2 inh: inhibitors of human ST2 (IL1RL1) binding to IL-33, primary screen, biochemical, AlphaLISA. Interleukin-1 receptor-like 1 (Homo sapiens), Q01638. AlphaLISA ST2-Fc/biotin-IL-33 interaction, 1 h. inhibition, % for hits at 17 µM. hit rate 2.3% among 78,000; in the data active means inhibition above about 30%
The depositor's hits bear a star; i = inactive.

SMILES | ST2 inh
O=C(Nc1ccc2n(c1=O)C[C@H]1C[C@@H]2CN(C(=O)c2cccnc2)C1)C1CCCCC1 | i
C=C[C@H]1CN2CC[C@H]1C[C@@H]2CNC(=S)Nc1ccccc1 | i
O=C(Nc1ccc(=O)n2c1[C@@H]1C[C@@H](CN(C(=O)c3ccc(F)cc3)C1)C2)c1cccnc1 | i
O=C(c1ccccc1)C1CCCN(Cc2nc(-c3cccs3)no2)C1 (stereo unspecified) | i
COc1ccc(N2CCN(Cc3ccc(OC)c(C)c3)CC2)cc1 | 36.0%*
COc1ccccc1N1CCN(Cc2ccc(Cl)cc2)CC1 | i
O=[N+]([O-])c1ccc(N2CCN(Cc3ccc(Cl)cc3)CC2)cc1 | i
CN(C)c1ccc(CN2CCN(c3ccc(F)cc3)CC2)cc1 | 38.0%*
COc1ccc(CN2CCN(c3ccccc3)CC2)c(OC)c1 | i
O=[N+]([O-])c1ccc(N2CCN(Cc3ccc(O)cc3)CC2)cc1 | i
CCOC(=O)c1nc2ccccc2c(=O)n1-c1ccc(Cl)c(Cl)c1 | i
CN(Cc1ccccc1)Cc1cn(C[C@H]2C[C@@H]3CCN2C[C@@H]3C(=O)N(C)C)nn1 | i
COc1ccccc1-c1cc([C@H]2CN3CC[C@H]2C[C@@H]3CNC(=S)Nc2ccccc2)n(C)n1 | i
O=[N+]([O-])c1ccc(NCCCN2CCOCC2)c2cccnc12 | i
CN1CCN(C[C@H]2CN3CC[C@H]2C[C@@H]3CNC(=S)Nc2ccc(-n3cccn3)cc2)CC1 | i
Cc1ccc(CN2CCN(c3ccc(Cl)cc3)CC2)cc1 | i
CSc1ccc(C(=O)C2CCCN(Cc3nc(C(C)C)cs3)C2)cc1 (stereo unspecified) | i
Cc1ccccc1N1CCN(Cc2ccc(O)cc2)CC1 | i
COCCC(=O)N1C[C@@H]2C[C@H](C1)c1c(-c3ccc(OC(F)(F)F)cc3)ccc(=O)n1C2 | i
O=c1c2ccccc2nc(/C=C/c2cc(Br)ccc2O)n1-c1cccc(O)c1 | i
O=C(c1cccnc1)C1CCCN(Cc2cc3n(n2)CCCNC3)C1 (stereo unspecified) | i
CC(=O)c1ccc(OCC(=O)N2CCN(C)C3(CCN(C)CC3)C2)cc1 | i
O=C(NC[C@H]1C[C@@H]2CCN1C[C@@H]2CN1CCN(c2ccccn2)CC1)c1ccco1 | i
N#CC1=C(N)Oc2c(c(=O)oc3ccccc23)C1c1ccc(F)cc1 (stereo unspecified) | i
